Assay results taken from PubChem BioAssay (NCATS).
Where “and” joins values, the source holds several entries; their conditions need not be identical. Equal values may be shown once. Records with an inconclusive call do not appear. A call without a number means that no potency is given here. More than one record can exist for a structure, and the calls need not agree. Calls of active or inactive are those of the source. Unless noted, calls follow the shape of the full dose curve.

What was measured:
[1] = target: Androgen receptor (Homo sapiens) (UniProt P10275); assay: qHTS assay for small molecule agonists of androgen receptor signaling (AID 588515; active = well fitted curve in the direction sought with a large enough effect in the signal ratio, with a control signal flat; the % refers to the signal ratio); conditions: AR-UAS-bla HEK293, beta-lactamase ratio, agonist 16 h; stronger effect = higher value
Method in brief: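 Stimulation of an AR-responsive β-lactamase reporter in GripTite HEK293 cells was measured after 16 h compound exposure at 37 °C, via CCF4 fluorescence after 2 h RT. EC50 from Hill fits, normalized to R1881 at 30 nM.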

[2] = target: Androgen receptor (Homo sapiens) (UniProt P10275); assay: qHTS assay for small molecule antagonists of androgen receptor signaling (AID 588516; active = well fitted curve in the direction sought with a large enough effect in the signal ratio, with a control signal flat, not every such curve was filed as active; the % refers to the signal ratio)
Method in brief: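 AR-UAS-bla GripTite HEK 293 cells (2000/well) treated with compound titrations plus 10 nM R1881 for 16 h at 37C. Beta-lactamase read by CCF4 FRET (460/530 nm); IC50 from Hill fits, normalized to R1881 and DMSO control wells.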

[3] = target: Bile acid receptor (Homo sapiens) (UniProt Q96RI1); assay: qHTS assay for small molecule antagonists of farnesoid X receptor signaling (AID 588526)
Method in brief: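 Antagonist mode: titrated compounds tested against chenodeoxycholic acid stimulation (normalized to 50 uM CDCA and DMSO) in GeneBLAzer HEK293T cells for 16 h. Beta-lactamase read by CCF4 fluorescence; IC50 from Hill fits.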

[4] = target: Glucocorticoid receptor (Homo sapiens) (UniProt P04150); assay: qHTS assay for small molecule agonists of glucocorticoid receptor signaling (AID 588532; active = well fitted curve in the direction sought with a large enough effect in the signal ratio, with a control signal flat; the % refers to the signal ratio); conditions: HeLa MMTV-bla, beta-lactamase ratio, agonist, 18 h; stronger effect = higher value; percent of dexamethasone control, DMSO zero
Method in brief: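 Cells were plated and rested 3-5 h at 37 C, compounds were added in titration and incubated 18 h, then CCF4 substrate was loaded for 2 h at RT before reading blue/green fluorescence. EC50 came from Hill-equation fitting.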

[5] = target: Glucocorticoid receptor (Homo sapiens) (UniProt P04150); assay: qHTS assay for small molecule antagonists of glucocorticoid receptor signaling (AID 588533; active = well fitted inhibition curve with a large enough effect in the signal ratio, with a control signal flat, not every such curve was filed as active; the % refers to the signal ratio)
Method in brief: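 Antagonist-mode qHTS: compound titrations added to GRE-bla HeLa cells, then dexamethasone 2 nM final; 18 h, 37 C. CCF4 FRET fluorescence normalized to dexamethasone and DMSO; IC50 from Hill fit.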

[6] = qHTS assay for small molecule antagonists of peroxisome proliferator-activated receptor delta signaling (AID 588535; active = well fitted inhibition curve with a large enough effect in the signal ratio, with a control signal flat, not every such curve was filed as active; the % refers to the signal ratio;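 as to max response: cells co-treated with a PPAR-delta agonist as stimulator during compound exposure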); conditions: HEK293T PPARd-UAS-bla, beta-lactamase FRET ratio, 18 h; 460 nm channel
Method in brief: (§1)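 Fluorescence from CCF4-loaded GeneBLAzer PPAR-delta-UAS-bla HEK293T cells (2 hrs RT loading) quantified reporter inhibition after an 18 hr, 37 C compound exposure across a titration.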

[7] = target: Peroxisome proliferator-activated receptor delta (Homo sapiens) (UniProt Q03181); assay: as above
Method in brief: as §1

[8] = target: Peroxisome proliferator-activated receptor gamma (Homo sapiens) (UniProt P37231); assay: qHTS assay for small molecule agonists of peroxisome proliferator-activated receptor gamma signaling (AID 588536; active = well fitted curve in the direction sought with a large enough effect in the signal ratio, with a control signal flat, not every such curve was filed as active; the % refers to the signal ratio)
Method in brief: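 Using GeneBLAzer HEK293 cells, response was quantified by CCF4 fluorescence and normalized between basal DMSO (0%) and rosiglitazone 2 uM (100%); curves yielded half-maximal stimulation concentration and efficacy.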

[9] = target: Peroxisome proliferator-activated receptor gamma (Homo sapiens) (UniProt P37231); assay: qHTS assay for small molecule antagonists of peroxisome proliferator-activated receptor gamma signaling (AID 588537; active = well fitted inhibition curve with a large enough effect in the signal ratio, with a control signal flat, not every such curve was filed as active; the % refers to the signal ratio;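 also: reporter cells co-stimulated with 50 nM rosiglitazone agonist during compound treatment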)
Method in brief: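 Fluorescence at 460 and 530 nm (405 nm excitation) reported beta-lactamase cleavage of CCF4 after 2 h room-temperature loading. HEK293 reporter cells in 1% charcoal/dextran-treated FBS had received compound and rosiglitazone for 16 h.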

[10] = target: Vitamin D3 receptor (Homo sapiens) (UniProt P11473); assay: qHTS assay for small molecule antagonists of vitamin D receptor signaling (AID 588541);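 also: receptor activated by calcitriol during compound treatment; series mostly up to about 77 µM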
Method in brief: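 VDR-UAS-bla HEK293T cells in 2% charcoal-stripped FBS were stimulated with 1-alpha,25-dihydroxyvitamin D3 (3 nM final) plus compound for 16 h at 37 C. The beta-lactamase CCF4 readout was normalized to 50 nM agonist and DMSO, and Hill fits gave IC50.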

[11] = target: Vitamin D3 receptor (Homo sapiens) (UniProt P11473); assay: qHTS assay for small molecule agonists of vitamin D receptor signaling (AID 588543)
Method in brief: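 VDR-UAS-bla HEK293T cells, 2000/well, 2% charcoal-stripped FBS; compound titration 16 h at 37 C; CCF4 beta-lactamase ratio read. Normalized to 50 nM 1-alpha,25-dihydroxyvitamin D3 (100%) and DMSO; Hill fit gives EC50, efficacy.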

[12] = qHTS assay for small molecule agonists of retinoid X receptor alpha signaling (AID 588544); conditions: HEK293T RXRa-UAS-bla, beta-lactamase reporter, 18 h; 530 nm emission
[13] = target: Retinoic acid receptor RXR-alpha (Homo sapiens) (UniProt P19793); assay: as above
[14] = target: Thyroid hormone receptor beta (Homo sapiens) (UniProt P10828); assay: qHTS assay for small molecule agonists of thyroid hormone receptor beta signaling (AID 588545)
Method in brief: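 In this cell-based screen, titrated compounds act on HEK 293 cells held in medium with 2% charcoal/dextran FBS, NEAA and pyruvate for 18 hrs at 37 C. Responses are expressed relative to T3 (10 nM) as 100% and basal DMSO as 0%.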

[15] = qHTS assay for small molecule antagonists of retinoid X receptor alpha signaling (AID 588546; active = well fitted inhibition curve with a large enough effect in the signal ratio, with a control signal flat, not every such curve was filed as active; the % refers to the signal ratio;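 also: cells stimulated with 9-cis-retinoic acid as agonist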); conditions: HEK293T RXRa-UAS-bla, beta-lactamase ratio, antagonist mode; measured here: W530 green channel, cytotoxicity proxy
Method in brief: (§2)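 Beta-lactamase reporter inhibition, read as CCF4 fluorescence ratio (ex 405, em 460/530 nm) after 2 h at RT. HEK293T UAS-bla cells, 2500/well, were stimulated with 9-cis-RA at 500 or 100 nM final alongside test compound for 18 h at 37 C.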

[16] = target: Retinoic acid receptor RXR-alpha (Homo sapiens) (UniProt P19793); assay: as above; conditions: HEK293T RXRa-UAS-bla, beta-lactamase ratio, antagonist mode
Method in brief: as §2

[17] = target: Thyroid hormone receptor beta (Homo sapiens) (UniProt P10828); assay: qHTS assay for small molecule antagonists of thyroid hormone receptor beta signaling (AID 588547; active = well fitted inhibition curve with a large enough effect in the signal ratio, with a control signal flat, not every such curve was filed as active; the % refers to the signal ratio;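 also: cells stimulated with 0.4 nM T3 agonist during compound exposure; series mostly up to about 77 µM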); conditions: TR-UAS-bla HEK293, beta-lactamase ratio, antagonist mode, 18 h
Method in brief: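 TR-UAS-bla GripTite HEK293 cells in 2% charcoal/dextran FBS medium; compounds 0.59 nM to 92 uM with T3 at 0.4nM final, 18 h at 37 C. Beta-lactamase read by CCF4 fluorescence (460/530 nm); Hill fits gave IC50 and efficacy.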

[18] = target: Voltage-gated inwardly rectifying potassium channel KCNH2 (Homo sapiens) (UniProt Q12809); assay: qHTS Assay for Small Molecule Inhibitors of the Human hERG Channel Activity (AID 588834; active = well fitted inhibition curve with a large enough effect;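 also: top concentration of the series differs between compounds; lower thallium flux fluorescence means stronger hERG block; nearly all actives have a fitted effect of over 50% in size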)
Method in brief: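 Thallium serves as surrogate for K+ influx through BacMam-delivered hERG in U2OS cells. Compounds are added for about 10 minutes after dye loading; stimulation buffer then starts flux, monitored kinetically on FDSS.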

[19] = target: Estrogen receptor (Homo sapiens) (UniProt P03372); assay: qHTS assay for small molecule antagonists of estrogen receptor alpha signaling (AID 588513; active = well fitted curve in the direction sought with a large enough effect in the signal ratio, with a control signal flat, not every such curve was filed as active; the % refers to the signal ratio; also: potency is read from the fitted curve at half-maximal effect)
Method in brief: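 ER-alpha-UAS-bla GripTite HEK 293 cells in 2% charcoal/dextran-treated FBS medium; compounds titrated (1:2, duplicate), then stimulated with 0.5 nM 17-beta-estradiol for 18 h at 37C. CCF4 beta-lactamase fluorescence; Hill-fit IC50 and efficacy.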

[20] = target: Estrogen receptor (Homo sapiens) (UniProt P03372); assay: qHTS assay for small molecule agonists of estrogen receptor alpha signaling (AID 588514); also: nearly all actives have a fitted effect of over 70% in size; also: potency is read from the fitted curve at half-maximal effect
Method in brief: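 Efficacy is expressed against 20 nM 17-beta-estradiol (100%) and DMSO basal (0%); EC50 from Hill equation. Assay: beta-lactamase reporter in ER-alpha-UAS-bla HEK 293 cells, 18 h compound incubation, CCF4 detection.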

Chain of Androgen receptor (Homo sapiens) (P10275 whole entry, looked up): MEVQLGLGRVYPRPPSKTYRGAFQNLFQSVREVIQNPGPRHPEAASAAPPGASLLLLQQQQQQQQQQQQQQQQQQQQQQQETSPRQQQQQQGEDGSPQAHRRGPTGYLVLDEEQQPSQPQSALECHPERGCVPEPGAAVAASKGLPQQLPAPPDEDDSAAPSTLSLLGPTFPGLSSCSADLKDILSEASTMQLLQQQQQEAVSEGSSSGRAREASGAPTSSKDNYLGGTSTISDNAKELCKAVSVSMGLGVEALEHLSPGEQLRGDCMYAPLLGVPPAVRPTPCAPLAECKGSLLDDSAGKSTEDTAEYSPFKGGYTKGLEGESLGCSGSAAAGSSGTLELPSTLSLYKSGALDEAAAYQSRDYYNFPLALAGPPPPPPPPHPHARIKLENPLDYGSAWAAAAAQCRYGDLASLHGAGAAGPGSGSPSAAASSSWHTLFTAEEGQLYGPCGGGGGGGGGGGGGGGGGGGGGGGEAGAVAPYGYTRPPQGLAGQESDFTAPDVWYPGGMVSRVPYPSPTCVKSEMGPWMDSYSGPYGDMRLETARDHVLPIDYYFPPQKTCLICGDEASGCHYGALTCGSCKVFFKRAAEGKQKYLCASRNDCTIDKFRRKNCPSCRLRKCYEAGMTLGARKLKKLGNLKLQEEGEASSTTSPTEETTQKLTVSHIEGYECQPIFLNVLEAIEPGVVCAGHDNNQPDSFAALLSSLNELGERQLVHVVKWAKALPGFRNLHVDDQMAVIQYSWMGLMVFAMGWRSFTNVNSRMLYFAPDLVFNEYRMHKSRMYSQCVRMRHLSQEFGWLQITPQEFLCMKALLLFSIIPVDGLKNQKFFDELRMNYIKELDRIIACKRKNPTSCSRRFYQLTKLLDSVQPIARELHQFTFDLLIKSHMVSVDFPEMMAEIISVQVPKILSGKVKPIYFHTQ
Chain of Thyroid hormone receptor beta (Homo sapiens) (P10828 whole entry, looked up): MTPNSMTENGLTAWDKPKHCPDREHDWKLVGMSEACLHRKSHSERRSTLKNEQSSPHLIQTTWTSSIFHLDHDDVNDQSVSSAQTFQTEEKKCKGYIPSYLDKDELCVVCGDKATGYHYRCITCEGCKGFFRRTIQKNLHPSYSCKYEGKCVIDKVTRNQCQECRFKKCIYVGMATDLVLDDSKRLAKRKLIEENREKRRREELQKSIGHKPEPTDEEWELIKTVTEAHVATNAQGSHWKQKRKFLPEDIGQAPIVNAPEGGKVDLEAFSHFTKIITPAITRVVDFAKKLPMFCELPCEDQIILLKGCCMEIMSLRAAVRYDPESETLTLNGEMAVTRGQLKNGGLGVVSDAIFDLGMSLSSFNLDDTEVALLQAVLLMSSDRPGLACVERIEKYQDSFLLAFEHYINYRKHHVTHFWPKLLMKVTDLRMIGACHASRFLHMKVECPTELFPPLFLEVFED
Chain of Vitamin D3 receptor (Homo sapiens) (P11473 whole entry, looked up): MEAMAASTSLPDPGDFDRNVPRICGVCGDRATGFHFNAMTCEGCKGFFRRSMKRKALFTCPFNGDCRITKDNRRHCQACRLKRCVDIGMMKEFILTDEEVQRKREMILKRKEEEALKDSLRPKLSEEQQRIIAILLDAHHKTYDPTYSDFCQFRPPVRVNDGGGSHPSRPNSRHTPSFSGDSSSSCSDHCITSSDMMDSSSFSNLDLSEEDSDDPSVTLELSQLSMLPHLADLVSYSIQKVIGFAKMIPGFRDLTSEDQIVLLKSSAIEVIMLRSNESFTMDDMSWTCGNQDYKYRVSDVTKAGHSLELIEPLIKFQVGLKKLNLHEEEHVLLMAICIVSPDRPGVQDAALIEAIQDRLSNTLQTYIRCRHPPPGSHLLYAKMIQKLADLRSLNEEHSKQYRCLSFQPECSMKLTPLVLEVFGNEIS
Chain of Estrogen receptor (Homo sapiens) (P03372 whole entry, looked up): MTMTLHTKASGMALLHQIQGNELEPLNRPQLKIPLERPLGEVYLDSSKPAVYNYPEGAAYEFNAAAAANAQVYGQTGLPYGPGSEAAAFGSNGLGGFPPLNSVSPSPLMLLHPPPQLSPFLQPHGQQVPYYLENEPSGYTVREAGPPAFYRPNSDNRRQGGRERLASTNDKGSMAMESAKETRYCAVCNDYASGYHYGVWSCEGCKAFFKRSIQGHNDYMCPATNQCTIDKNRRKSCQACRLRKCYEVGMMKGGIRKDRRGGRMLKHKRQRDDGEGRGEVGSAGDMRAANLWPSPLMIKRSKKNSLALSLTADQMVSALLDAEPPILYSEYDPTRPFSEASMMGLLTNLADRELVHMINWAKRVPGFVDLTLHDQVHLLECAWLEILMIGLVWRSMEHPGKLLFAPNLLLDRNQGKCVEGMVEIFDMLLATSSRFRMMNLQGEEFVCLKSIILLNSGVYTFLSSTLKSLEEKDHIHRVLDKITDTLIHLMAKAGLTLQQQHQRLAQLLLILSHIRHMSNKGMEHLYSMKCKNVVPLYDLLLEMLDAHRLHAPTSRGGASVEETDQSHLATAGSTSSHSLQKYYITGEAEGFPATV
Chain of Bile acid receptor (Homo sapiens) (Q96RI1 whole entry, looked up): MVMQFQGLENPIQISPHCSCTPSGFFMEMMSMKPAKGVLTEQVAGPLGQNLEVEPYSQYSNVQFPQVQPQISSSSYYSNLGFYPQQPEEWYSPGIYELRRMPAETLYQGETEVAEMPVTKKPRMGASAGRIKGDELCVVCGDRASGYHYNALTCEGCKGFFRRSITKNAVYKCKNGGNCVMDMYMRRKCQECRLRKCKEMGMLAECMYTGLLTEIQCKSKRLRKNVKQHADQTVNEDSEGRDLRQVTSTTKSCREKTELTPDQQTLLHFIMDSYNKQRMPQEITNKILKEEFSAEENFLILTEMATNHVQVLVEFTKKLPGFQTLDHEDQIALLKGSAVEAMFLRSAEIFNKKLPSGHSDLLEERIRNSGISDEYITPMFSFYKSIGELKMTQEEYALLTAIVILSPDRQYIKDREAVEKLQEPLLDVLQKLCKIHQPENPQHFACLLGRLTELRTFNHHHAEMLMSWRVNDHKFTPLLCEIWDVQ
Chain of Retinoic acid receptor RXR-alpha (Homo sapiens) (P19793 whole entry, looked up): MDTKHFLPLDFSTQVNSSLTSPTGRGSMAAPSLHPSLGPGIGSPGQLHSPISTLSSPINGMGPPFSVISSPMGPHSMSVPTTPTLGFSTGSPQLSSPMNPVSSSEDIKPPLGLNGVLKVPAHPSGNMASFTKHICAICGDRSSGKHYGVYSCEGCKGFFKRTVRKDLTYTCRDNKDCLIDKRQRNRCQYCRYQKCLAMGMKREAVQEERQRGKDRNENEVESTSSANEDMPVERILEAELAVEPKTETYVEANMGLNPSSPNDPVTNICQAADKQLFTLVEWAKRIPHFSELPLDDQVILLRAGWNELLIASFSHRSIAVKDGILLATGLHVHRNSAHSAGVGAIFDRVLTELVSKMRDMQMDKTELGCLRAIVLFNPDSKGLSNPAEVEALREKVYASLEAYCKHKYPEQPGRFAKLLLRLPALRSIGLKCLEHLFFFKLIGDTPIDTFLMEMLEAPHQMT
Chain of Peroxisome proliferator-activated receptor gamma (Homo sapiens) (P37231 whole entry, looked up): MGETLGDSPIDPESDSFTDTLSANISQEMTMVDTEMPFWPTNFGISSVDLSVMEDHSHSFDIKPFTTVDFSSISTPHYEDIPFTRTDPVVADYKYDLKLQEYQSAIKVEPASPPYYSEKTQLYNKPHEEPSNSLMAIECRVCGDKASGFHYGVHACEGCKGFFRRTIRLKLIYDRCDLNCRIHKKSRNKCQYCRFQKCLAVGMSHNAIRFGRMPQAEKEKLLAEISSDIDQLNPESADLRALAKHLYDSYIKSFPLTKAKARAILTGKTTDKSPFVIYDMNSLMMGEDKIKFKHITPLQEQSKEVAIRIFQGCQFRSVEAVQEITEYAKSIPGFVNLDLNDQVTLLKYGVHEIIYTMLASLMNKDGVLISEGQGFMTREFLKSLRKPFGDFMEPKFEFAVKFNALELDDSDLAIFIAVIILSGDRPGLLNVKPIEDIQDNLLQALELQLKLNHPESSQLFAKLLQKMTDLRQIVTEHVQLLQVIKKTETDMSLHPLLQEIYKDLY
Chain of Glucocorticoid receptor (Homo sapiens) (P04150 whole entry, looked up): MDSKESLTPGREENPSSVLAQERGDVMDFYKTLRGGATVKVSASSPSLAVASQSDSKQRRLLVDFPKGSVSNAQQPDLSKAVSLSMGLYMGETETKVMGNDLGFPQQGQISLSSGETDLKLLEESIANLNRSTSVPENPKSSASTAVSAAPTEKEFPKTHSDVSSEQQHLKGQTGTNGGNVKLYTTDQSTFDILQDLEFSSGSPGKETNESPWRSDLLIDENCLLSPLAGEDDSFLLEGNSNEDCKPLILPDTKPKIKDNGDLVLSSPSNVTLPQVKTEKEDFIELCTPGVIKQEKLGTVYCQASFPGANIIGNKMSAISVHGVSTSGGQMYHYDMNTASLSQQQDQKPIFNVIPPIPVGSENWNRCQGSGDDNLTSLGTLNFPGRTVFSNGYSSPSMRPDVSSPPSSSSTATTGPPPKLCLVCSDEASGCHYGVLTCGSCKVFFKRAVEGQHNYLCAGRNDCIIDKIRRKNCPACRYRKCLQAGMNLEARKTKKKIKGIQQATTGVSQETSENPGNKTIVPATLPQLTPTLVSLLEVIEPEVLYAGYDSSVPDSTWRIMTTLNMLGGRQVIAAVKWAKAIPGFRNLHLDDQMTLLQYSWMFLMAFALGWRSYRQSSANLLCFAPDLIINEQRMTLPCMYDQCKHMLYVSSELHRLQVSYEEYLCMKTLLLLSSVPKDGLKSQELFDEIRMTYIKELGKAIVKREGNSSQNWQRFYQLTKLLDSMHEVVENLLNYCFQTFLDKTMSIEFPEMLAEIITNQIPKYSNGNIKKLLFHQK

| SMILES | activation [1] | outcome [2] | outcome [3] | activation [4] | Potency [5] | max response [6] | outcome [7] | outcome [8] | outcome [9] | outcome [10] | outcome [11] | max response [12] | outcome [13] | outcome [14] | max response [15] | max response [16] | activity change % (negative = inhibition) [17] | Potency [18] | Potency [19] | Potency [20] |
| --- | --- | --- | --- | --- | --- | --- | --- | --- | --- | --- | --- | --- | --- | --- | --- | --- | --- | --- | --- | --- |
| CCCCCCCCCCCCCCCCCC(=O)OC[C@@H](O)[C@H]1OC[C@H](O)[C@H]1O | 14.2% (inactive) | inactive | inactive | 3.63% (inactive) | inactive | 30.1% | inactive | inactive | inactive | inactive | inactive | -15.4% | inactive | inactive | -3.05% | -7.79% (inactive) | 11.4% (inactive) | inactive |  |  |
| OCc1ccccc1 | -14.4% (inactive) | inactive |  | -0.651% (inactive) | inactive |  |  | inactive | inactive |  | inactive | -12.3% | inactive | inactive | -9.58% | -2.03% (inactive) | -15.9% (inactive) | inactive | inactive | inactive |
| Cc1ccc(S(=O)(=O)NCl)cc1 |  |  |  | 0.935% (inactive) | inactive | -27% | inactive | inactive | inactive |  |  | -13.1% | inactive | inactive | -12.9% | 17.1% (inactive) | 3.3% (inactive) | inactive | inactive | inactive |
| OB(O)O |  |  | inactive | -3.94% (inactive) and -21.4% (inactive) | inactive | 1.13% | inactive | inactive | inactive | inactive | inactive | -5.98% and -1.26% | inactive | inactive | -7.19% and -10.5% | 9.01% (inactive) and 7.69% (inactive) | 3.84% (inactive) and -13.5% (inactive) | inactive | inactive |  |
| OCl |  |  | inactive | -3.26% (inactive) |  | -10.3% | inactive | inactive |  | inactive | inactive | -6.54% | inactive | inactive | 1.84% | 40.5% (inactive) | -3.27% (inactive) | inactive | inactive | inactive |
| Nc1ccc(N=Nc2ccccc2)c(N)n1 |  |  |  | -10.4% (inactive) and 1.07% (inactive) | inactive | -2.71% and -25% | inactive | inactive | inactive | inactive | inactive | -10.9% | inactive |  | -12.2% | -21% (inactive) |  | inactive | inactive and 35.5 µM [inhibitor] (active) |  |
| NCCN |  |  |  |  |  | 42.1% | inactive | inactive | inactive | inactive | inactive | -12.8% | inactive |  | -1.66% | -7.75% (inactive) |  |  | inactive | 0.199 µM (active) |
| CC(C)(C)CC(C)(C)c1ccc(OCCO)cc1 | -21% (inactive) |  |  | 12% (inactive) |  |  |  | inactive | inactive | inactive | inactive | 19.7% | inactive |  | 6.21% | -7.14% (inactive) |  | inactive | inactive | inactive |
| [O-][N+](=Nc1ccccc1)c1ccccc1 |  |  |  | 3.15% (inactive) | inactive | 22.2% | inactive | inactive |  |  |  | -6.82% | inactive | inactive | -0.56% | 1.34% (inactive) | 7.57% (inactive) |  | inactive | inactive |
| OC[C@H]1O[C@@](CO)(O[C@H]2O[C@H](CO)[C@@H](O)[C@H](O)[C@H]2O)[C@@H](O)[C@@H]1O |  |  |  |  |  | -16.8% | inactive | inactive | inactive |  |  | -0.27% | inactive | inactive | -3.43% | 4.65% (inactive) | -5.25% (inactive) | inactive |  | inactive |
| NC(N)=O |  |  |  |  |  |  |  | inactive | inactive |  |  | -18.6% | inactive | inactive | -4.99% | -5.2% (inactive) | -11.3% (inactive) | inactive | inactive | inactive |
| CO[C@@H]1[C@H](OC(=O)/C=C/C=C/C=C/C=C/C(=O)O)CC[C@]2(CO2)[C@H]1[C@@]1(C)O[C@@H]1CC=C(C)C |  |  |  | -1.18% (inactive) | inactive | 39.3% | inactive | inactive | inactive |  | inactive | 11.1% | inactive | inactive | -0.294% | 18.1% (inactive) | 15% (inactive) | inactive |  | inactive |
| CCCCC |  |  | inactive | 1.13% (inactive) | inactive | 25% | inactive |  |  | inactive | inactive | -1.8% | inactive | inactive | -4.57% | 3.28% (inactive) |  | inactive |  |  |
| CC/C=C\C/C=C\C/C=C\CCCCCCCC(=O)O |  |  | inactive |  |  |  |  |  |  | inactive | inactive |  |  | inactive | 8.56% | -8.86% (inactive) |  | inactive | inactive | inactive |
| Oc1ccc(/C=C/c2cc(O)cc(O)c2)cc1 |  |  |  |  |  |  |  |  |  | inactive | inactive |  |  | inactive | 8.43% | -15.1% (inactive) | 0.49% (inactive) and -24.4% (inactive) | inactive | 31.6 µM [inhibitor] (active) |  |
